According to PubChem BioAssay (NCI):
This is part of a sample that, as a whole, favours compounds with a hit. Of some 83,000 tested, about 20% had one in any assay.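 The endpoint reported here, percent growth, reads 100 for growth as untreated, 0 for no net growth and -100 for all cells dead.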 Unmarked numbers belong to inactive results. Active and inactive are the calls of the source. How the source made its calls: active means growth percent below 10; inactive means the rest.

Legend:
Experiment in all cases: NCI-60 one-dose screen, 48 h (100 = growth as untreated, 0 = no growth, -100 = all killed)
Conditions in all cases: 10 µM unless noted
NCI-H23 lung = tested on: NCI-H23 lung
NCI-H226 lung = tested on: NCI-H226 lung
NCI-H322M lung = tested on: NCI-H322M lung
HOP-62 NSCLC = tested on: HOP-62 NSCLC
NCI-H460 lung = tested on: NCI-H460 lung
HOP-92 NSCLC = tested on: HOP-92 NSCLC
NCI-H522 lung = tested on: NCI-H522 lung
A549/ATCC NSCLC = tested on: A549/ATCC NSCLC
786-0 renal = tested on: 786-0 renal
COLO 205 colon = tested on: COLO 205 colon

Structure (SMILES)	growth (NCI-H23 lung)	growth (NCI-H226 lung)	growth (NCI-H322M lung)	growth (HOP-62 NSCLC)	growth (NCI-H460 lung)	growth (HOP-92 NSCLC)	growth (NCI-H522 lung)	growth (A549/ATCC NSCLC)	growth (786-0 renal)	growth (COLO 205 colon)
Cc1ccc(/C=C(\C#N)C(=O)Nc2ncc(Cc3cc(Cl)ccc3Cl)s2)o1	67.1%	90.1%	47.3%	41.6%	30.6%	77%	48.6%	39.8%	46.9%	102%
N#C/C(=C\c1ccc(Br)cc1)c1cc2ccccc2[nH]1	92.1%	92.7%	91.6%	86.3%	96.1%	70.4%	85%	101%	93.3%	105%
CC1(C)CC[C@]2(C(=O)O)CC[C@]3(C)C(=CC[C@@H]4[C@@]5(C)C[C@@H](Cc6cn([C@@H]7O[C@H](CO)[C@@H](O)[C@H](O)[C@H]7O)nn6)[C@H](O)C(C)(C)[C@@H]5CC[C@]43C)[C@@H]2C1	104%	98.3%	97.4%	89.2%	106%	102%	106%	85%	95.8%	113%
CCN(CC)CCNC(=O)c1ccc(-c2nc3ccc4[nH]ncc4c3c3c2CCCC3)cc1	65.3%	64.7%	55.8%	57.3%	60.5%	73%	50.6%	56.1%	50.6%	63.6%
O=C(/C=C/c1cccc(Cl)c1)c1cccc(OCCCCOc2cccc(C(=O)/C=C/c3cccc(Cl)c3)c2)c1	89.3%	99.7%	92.2%	107%	98.7%	78.6%	88.7%	85.4%	98.8%	76%
COC(=O)C1=Nc2ccc(F)cc2/C1=C\c1sc(Nc2ccc(O)cc2)nc1O	73.4%	78.2%	96.7%	64.3%	102%	42.7%	47.4%	99%	66.1%	101%
C=CCn1c(SCC(=O)Nc2ccc(C(=O)/C=C/c3cc(OC)c(OC)c(OC)c3)cc2)nnc1-c1cc(-c2ccc(OC)cc2)nc2ccccc12	93.4%	94%	97.5%	96.5%	88.9%	77.4%	86.3%	98.1%	88.7%	104%
Nc1c(C(=O)O)cc(Cl)cc1[N+](=O)[O-]	90.6%	96.4%	103%	89.7%	108%	58.7%	98.4%	97.6%	96.1%	115%
CCCCCCOC(=O)CC1=C(C)/C(=C/c2[nH]c(-c3ccc[nH]3)cc2OC)N=C1C	-29.3% (active)	-30.6% (active)	11.2%	-37.8% (active)	-23% (active)	-27.7% (active)	-49.5% (active)	-6.96% (active)	-51.8% (active)	-82.9% (active)
CCNC(=O)Oc1ccc(/C(=C(/C)Cc2ccc(OC)cc2)c2ccc(OCCN3CCCC3)cc2)cc1	86.6%	90.1%	89%	93%	55.9%	61.8%	78.9%	66.4%	68%	33.4%
CCc1cccc(Sc2cc(C(=O)N3Cc4ccc(OCCN(C)C)cc4C3)ccc2O)c1	41.2%	89.3%	62.9%	71.5%	38.9%	57.1%	66.8%	43.1%	70.6%	109%
C=C1C(=O)O[C@H]2[C@H]1CC/C(Cn1cc(-c3cc(C(F)(F)F)cc(C(F)(F)F)c3)nn1)=C\CC[C@@]1(C)O[C@@H]21	-58.6% (active)	-54.5% (active)	-24.4% (active)	-78.6% (active)	-59.2% (active)	-95.1% (active)	-76.7% (active)	-85.3% (active)	-86.5% (active)	-60.4% (active)
COC(=O)c1ccc2c(c1)c1c(C)c3ccncc3c(C)c1n2C	24.1%	25%	33.6%	24%	8.82% (active)	18.7%	6.4% (active)	7.22% (active)	28.5%	2.15% (active)
COc1ccc2c(c1)c(-c1nonc1-c1c[nH]c3ccc(Br)cc13)cn2C	55.6%	84.6%	55.8%	29.6%	23.7%	75.6%	11.3%	28.1%	58.6%	23.9%
COC1=CC(c2ccc[nH]2)=N/C1=C\c1[nH]c(C)c(CC(=O)OCc2ccccc2)c1C	6.16% (active)	10.5%	25.9%	1.96% (active)	7.86% (active)	-16.8% (active)	-33.4% (active)	5.03% (active)	-23.7% (active)	-4.75% (active)
Cc1cc2oc(=O)cc(CP(=O)(O)O)c2cc1O	100%	102%	91.2%	97.3%	103%	100%	93.9%	99.9%	105%	104%
Cc1ccc(C)c(-n2c(-c3ccc(Br)cc3)csc2=NC(=O)c2ccccc2F)c1	54.7%	82.5%	92.8%	95.8%	40.3%	67.6%	168%	71.4%	71.1%	92.9%
O=C(CCCCCCN1CC(=O)N2[C@@H](C3CCCCC3)c3[nH]c4ccccc4c3C[C@H]2C1=O)NO	72.2%	97.1%	79%	65.9%	61.1%	59.1%	39.9%	86.5%	88%	62.9%
COc1cc(C(=O)c2c(-c3ccccc3)oc3c(OC)cccc23)cc(OC)c1O	34%	-0.617% (active)	56.2%	31.8%	3.99% (active)	34.9%	13.1%	20.2%	33.4%	7.65% (active)
C[N+](C)(C/C=C/c1ccccc1)Cc1ccccc1	85.2%	93.1%	89.7%	96.7%	102%	104%	90.7%	94.4%	99.1%	104%
CC(C)(C)C(=O)/C=C/c1ccc([N+](=O)[O-])cc1	85.7%	69.6%	103%	103%	97.9%	67.5%	40%	66.8%	97.5%	82.5%
CSCCC(NC(=O)c1ccccc1)C(=O)N/N=C1\S/C(=C/c2ccc(Cl)cc2)C(=O)N1C (stereo not given)	90%	86.9%	90.4%	33.9%	95.9%	70.8%	80.7%	79.9%	91.4%	101%

Structure (SMILES)	growth (NCI-H23 lung)	growth (NCI-H226 lung)	growth (NCI-H322M lung)	growth (HOP-62 NSCLC)	growth (NCI-H460 lung)	growth (HOP-92 NSCLC)	growth (NCI-H522 lung)	growth (A549/ATCC NSCLC)	growth (786-0 renal)	growth (COLO 205 colon)
COc1ccc(-c2nnc(SCC(=O)Nc3ccc(/C(C)=N\O)cc3)n2-c2ccccc2)cc1OC	68.8%	81.9%	75.7%	-26.4% (active)	102%	-8.56% (active)	35.3%	70.7%	64.5%	99.1%
CCOC(=O)c1c(C)c2c(n1C)CSc1cc(S(=O)(=O)c3ccccc3)c(=O)[nH]c1-2	21.7% [100 µM]	24.3% [100 µM]	28.1% [100 µM]	57.5% [100 µM]	9.02% [100 µM] (active)	8.76% [100 µM] (active)	32% [100 µM]	32.1% [100 µM]	31.4% [100 µM]	-27.7% [100 µM] (active)
COC(c1ccc2ccccc2c1)C(C)C(F)F (stereo not given)	95.7%	100%	99.6%	86.7%	111%	107%	86.9%	96.8%	90.5%	112%
O=c1oc2c(cnc3ccccc32)cc1-c1cccs1	101%	107%	104%	100%	112%	102%	104%	104%	98.8%	106%
CCn1cc(C(=O)N/N=C/c2ccc(Br)cc2)c(=O)c2cc(F)c(N3CCNC(C)C3)c(F)c21 (stereo not given)	91%	97.3%	85.8%	88.8%	-50.8% (active)	61.2%	78.5%	45.3%	63.9%	32.1%
Cn1cc(-c2nc(-c3c[nH]c4ccncc34)cs2)c2cc(Br)ccc21	-64.2% (active)	0.662% (active)	-93.1% (active)	-69.7% (active)	-71.4% (active)	-91.9% (active)	-70.8% (active)	-70.3% (active)	-78.5% (active)	-71.1% (active)
COc1ccc2nc3ccccc3c(NCc3ccccc3)c2c1	21.5%	34.4%	29.5%	33.6%	6.31% (active)	-13.4% (active)	34.6%	18.2%	22.3%	-19.1% (active)
COc1ccc(Nc2ncc(C(N)=O)c(NCCCNC(=O)C3CCC3)n2)cc1	76.9%	62.7%	79%	35.9%	68.6%	60.6%	77.1%	83.1%	74.1%	3.6% (active)
COc1ccc(C2C3=C(COC3=O)N(CCO)c3cc4c(cc32)OCCO4)cc1OC (stereo not given)	34.3%	41.2%	51.4%	46.3%	10.4%	40.8%	-13.9% (active)	51.2%	27.7%	-4.68% (active)
Cc1nc2ccccc2c(/C=C/c2ccc(C(F)(F)F)cc2)c1C(=O)/C=C/c1ccccc1	-12.9% (active)	-0.692% (active)	20.5%	-34.8% (active)	-74.9% (active)	16.5%	-61.9% (active)	6.27% (active)	-14.1% (active)	-54.6% (active)
Cc1c(N2CN3C[C@H](C)N4CN(c5c(C)n(C)n(-c6ccccc6)c5=O)CN5C[C@@H](C)N(C2)C3C54)c(=O)n(-c2ccccc2)n1C (stereo not given in full)	95.1%	101%	103%	103%	101%	90.8%	98.9%	106%	102%	109%
C=C1C(=O)O[C@H]2[C@H]1CC/C(COC(=O)/C=C\C(=O)NCc1ccc(Cn3c(=O)sn(-c4ccccc4)c3=O)cc1)=C\CC[C@@]1(C)O[C@@H]21	92.1%	105%	107%	105%	96.7%	84.4%	-5.66% (active)	98%	70.5%	9.17% (active)
CCOC(=O)c1c(C)nc2c(c1N)CC(=O)N2Cc1cc(OC)c(OC)c(OC)c1	39.7%	70.5%	81.3%	32.5%	17.6%	62.6%	33.2%	40.7%	66.2%	20.4%
COc1cc(C(=O)C(=O)c2cc(OC)c(O)c(OC)c2)cc(OC)c1O	101%	91%	94.4%	93.2%	101%	91.7%	89.6%	99.5%	103%	105%
CS(=O)(=O)Nc1cc(-c2ccc3ncnc(Nc4ccc5c(cnn5Cc5cccnc5)c4)c3c2)cnc1Cl	55.8%	76.4%	68.7%	51.2%	79.8%	-10% (active)	44.2%	83.7%	62.9%	68.3%
COc1cc(C2Cc3ncccc3-c3[nH]c(=O)c4cccnc4c32)cc(OC)c1OC (stereo not given)	35.3%	62.8%	55.5%	21.7%	9.39% (active)	67.5%	-31% (active)	20.4%	33%	-20% (active)
COc1ccc(C2=Nc3c(N)ncnc3NC(c3cccc(Nc4ccnc5cc(C(F)(F)F)ccc45)c3)C2)cc1 (stereo not given)	70.1%	64.2%	81.3%	63.7%	70.9%	31.4%	69.6%	59.8%	59.4%	62.4%
CCCCCCC(CCCC)COC(=O)c1ccc(Cl)cc1 (stereo not given)	110%	92.8%	111%	119%	102%	89.5%	105%	117%	103%	108%
CCCCCCCCCCCCCCCCCCOc1ccccc1CC(=O)NCC[N+]1(C)CCOCC1	67.8%	69.2%	65.2%	53%	45.7%	-2.9% (active)	30.8%	55.6%	2.4% (active)	37.6%
Cc1ccc2[nH]c(=O)c3c(c2c1)OC(N)=C(C#N)C31C(=O)c2cccc3cccc1c23 (stereo not given)	103%	91.1%	100%	98.2%	101%	104%	89.3%	103%	100%	103%
C=C(c1ccc(C(=O)O)cn1)c1cc2c(cc1C)C(C)(C)CCC2(C)C	80.3%	81%	108%	87.3%	92.4%	71.5%	65.4%	57.3%	114%	109%
